# ELG1 repair inh: qHTS screen for small molecules that inhibit ELG1-dependent DNA repair in human embryonic kidney (HEK293T) cells expressing luciferase-tagged ELG1; HEK293T ELG1-luciferase reporter, luminescence, 16 h; DNA damage induced by 5-fluorouridine; Potency, µM (doses to about 46.1 µM), usual class: inhibitors; 330,000 tested, 2.3% active; AID 504467, 2011; also: nearly all actives have a fitted effect of over 55% in size
#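 Overnight (16 hr) co-exposure of 2,000 cells/well to 5-fluorouridine and compound at 37 °C preceded detection. Luciferase was quantified via ONE-Glo luminescence; loss of signal denotes inhibition.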
# p53 reactivation: qHTS assay for re-activators of p53 using a Luc reporter; H1299 p53-A138V BP100-luciferase reporter, luminescence, 24 h; Potency, µM (doses to about 92.2 µM), most hits filed as activators; 320,000 tested, 0.063% active; AID 504706, 2011; also: nearly all actives have a fitted effect of over 45% in size
#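 H1299 (p53-null), stable ts p53-A138V + BP100-Luc; 1000 cells/well, Opti-MEM/10% FBS; cpd 4 pt, 1:5; 24 h, 37 deg C, 5% CO2; detection reagent 10 min RT; luminescence.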
# MCF10A rerep: A quantitative high throughput screen for small molecules that induce DNA re-replication in MCF 10a normal breast cells; MCF 10A DNA re-replication, Hoechst nuclear intensity, 48 h; Potency, µM (doses to about 46.1 µM), usual class: activators; 350,000 tested, 2.9% active; AID 624296, 2012; also: nearly all actives have a fitted effect of over 50% in size
# ELG1 genotoxic: qHTS screen for small molecules that induce genotoxicity in human embryonic kidney (HEK293T) cells expressing luciferase-tagged ELG1. HEK293T ELG1-luciferase reporter, luminescence, 16 h. Potency, µM (doses to about 46 µM), usual class: activators. 330,000 tested, 1.3% active. AID 504466, 2011; also: nearly all actives have a fitted effect of over 60% in size
#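 Reporter readout depends on ELG1 protein level, which increases with genetic stress. After 16 hr compound exposure at 37 °C, luciferase activity was quantified using ONE-Glo.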
# AT treatment: qHTS Assay for Identifying a Potential Treatment of Ataxia-Telangiectasia. F2112 A-T fibroblasts, KAP-1 phosphorylation AlphaLISA; neocarzinostatin DNA damage 30 min before lysis. 320,000 tested, 0.19% active. Potency, µM (highest dose often 57.5 µM), actives largely listed as activators; also: nearly all actives have a fitted effect of over 45% in size
#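 hTERT-immortalized A-T patient fibroblasts (F2112), 500 cells/well in OPTI-MEM, 1% FBS, got compounds for 60 min, then NCS for 30 min at 37C. Lysates were then assayed for phospho-KAP-1 by AlphaLISA (anti-pKAP1 donor, anti-KAP1 acceptor beads), 6 hr at 25C.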
# SW480 rereplic: A quantitative high throughput screen for small molecules that induce DNA re-replication in SW480 colon adenocarcinoma cells; SW480 DNA re-replication, Hoechst DNA content imaging, 48 h; 340,000 tested, 1.8% active; Potency, µM (doses to about 46.1 µM), hits mostly activators; AID 624297, 2012; also: nearly all actives have a fitted effect of over 55% in size
#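 Image-based DNA-content assay: after two days of treatment, nuclei were labelled with the DNA dye Hoechst and imaged, and hits were compounds raising the count of nuclei showing high fluorescence intensity.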
# A number is an active result; 0 = inactive; ? = inconclusive; - = no result given; ! = a repeat was not active; [ ] = dose if it differs, or a comment. A selection: hits, their analogues and other compounds. The true share with any hit is near 7.1%. Calls follow the shape of the dose curve; as a rule, active = well fitted curve in the direction sought with a large enough effect; inconclusive = small, poorly fitted or top-dose-only effect, or another doubt; inactive = no such curve, though single readings can be large; an effect the other way counts as inactive or inconclusive.
SMILES,ELG1 repair inh,p53 reactivation,MCF10A rerep,ELG1 genotoxic,AT treatment,SW480 rereplic
O=C1C=C(Nc2ccc(Cl)cc2)CC(c2ccccc2)C1 (stereo unspecified),?,0,16µM,0,0,?
O=C(Nc1ccc(Cl)c(S(=O)(=O)N2CCOCC2)c1)c1ccc2c(c1)OCCO2,23µM,0,0,0,0,0
CCOc1ccc(N(C)S(=O)(=O)c2ccc(C)c(C(=O)Nc3nnc(C4CC4)s3)c2)cc1,0,0,0,0,0,0
Nc1nc(N)c2cc(Sc3ccc4ccccc4c3)ccc2n1,0,0,16µM,0,0,?
CCNC(=O)N1c2ccc(OCC)cc2C(C)=CC1(C)C,0,0,14µM,0,0,0
Clc1ncnc2scc(-c3ccccc3)c12,0,?,0,0,0,0
O=C(Nc1ccc(N2CCN(C(=O)c3ccco3)CC2)cc1)c1ccc2c(c1)OCO2,18.4µM,0,0[0.0737 µM],0,0,?
Cc1c(C(=O)N2CCN(S(=O)(=O)c3cccs3)CC2)oc2ccc(F)cc12,5.17µM,0,0,0,0,0
CC(C)(C)[C@@H]1C=C(C(=O)Nc2ccccc2)O[C@H](OCc2ccc(CO)cc2)C1,7.3µM,0,0,0,0,0
CCCCC(c1nnnn1CC1CCCO1)N1CCN(c2nc3ccccc3s2)CC1 (stereo unspecified),?,0,0,0,0,0
CC1(C)C(=O)Nc2ccccc2N1C(=O)COC(=O)/C=C/c1ccc(OC(F)F)cc1,0,0,?,0,0,0
C=C(C)C(=O)Oc1ccc(N2C(=O)CCC2=O)cc1,?,0,0,0,22.4µM,0
COc1ccccc1CNC(=O)CN1C(=O)NC2(CCOc3ccccc32)C1=O (stereo unspecified),?,0,0,0,0,0
Cn1cnc([N+](=O)[O-])c1Oc1ccc2ccccc2c1,0,0,4.1µM,0,0,6.5µM
CC1CCN(c2nc3c(c(=O)n(C)c(=O)n3C)n2CCSc2nc3ccccc3s2)CC1,23µM,0,?,0,0,0
CCCCCCN1C(=O)CC(NC(=O)OCC2c3ccccc3-c3ccccc32)C/C=C\C1C(C)C (stereo unspecified),0,0,0,0,0,0
COc1ccc(N(CC(=O)Nc2cccc(N(C)S(C)(=O)=O)c2)S(=O)(=O)c2ccccc2)cc1Cl,8.2µM,0,0,0,0,0
O=C(Nc1ccccc1[N+](=O)[O-])c1cc2ccccc2nc1Cl,0,0,0,0,?,0
Cc1cc(N/N=C/c2ccccc2Cl)nc(NCc2ccccc2)n1,?,0,16µM,0,0,?
Cc1ccc(S(=O)(=O)Oc2ccc(N3C(=O)C4C5CCC(C5)C4C3=O)cc2)cc1 (stereo unspecified),8.2µM,0,?,0,0,0
COc1ccc(-n2nc(C(=O)NCC(=O)Nc3ccccn3)c3ccccc3c2=O)cc1Cl,?,0,0,0,0,0
CC1CCCN(S(=O)(=O)c2ccc(NC(=O)C3CCN(C(=O)C(C)(C)C)CC3)cc2)C1 (stereo unspecified),?,0,0,0,0,0
CCOC(=O)C1=C(COC(=O)CCOc2cc(C)ccc2C)NC(=O)NC1C (stereo unspecified),0,0,0,0,0,0
O=C(c1ccccc1)c1ccc(OCC(O)CN2CCOCC2)cc1 (stereo unspecified),-,-,0,-,-,0
CCn1c(O)c(/C=C2\C=NN=C2c2ccccc2)sc1=S,0,0,0,0,0,0
SMILES,ELG1 repair inh,p53 reactivation,MCF10A rerep,ELG1 genotoxic,AT treatment,SW480 rereplic
c1ccc(OCc2nc(-c3ccccc3)no2)cc1,?,?,?,15µM,0,0
CC1CCN(Cc2nc(-c3ccccc3)no2)CC1,?,?,0,5.2µM,0,0
O=[N+]([O-])c1cc(CN2CCN(c3ccccc3)CC2)c(O)c2ncccc12,4.6µM,0,0,0,0,?
CN(C(=O)CN1C(=O)S/C(=C\c2cccc(Cl)c2)C1=O)C1CCS(=O)(=O)C1 (stereo unspecified),0,0,23µM,0,0,0
COc1cccc(/C=N/NC(=O)c2c(C)nc3ccc(Cl)cn23)c1O,?,?,?,0,0,0.26µM
COc1ccc(CC(=O)NCC2(N3CCCCC3)CCCCC2)cc1,0,0,?,0,0,23µM
O=C(c1ccc(N2CCN(C(=O)c3ccc(F)cc3F)CC2)cc1)c1cccc(F)c1,15µM,0,?,0,0,0
COC(=O)[C@@H]1C[C@]2(OC(=O)c3ccccc3)C=CC(=O)C[C@@H]2N1C(=O)OCc1ccccc1,15µM,0,16µM,0,0,21µM
Cc1ccc(C(=O)COC(=O)C2C3C=CC(C3)C2C(=O)OCC(=O)c2ccc(C)c(C)c2)cc1C (stereo unspecified),13µM,0,0,0,0,0
O=C(C1CCCN(S(=O)(=O)c2ccccc2)C1)N1CCCCCC1 (stereo unspecified),0,0,0,0,0,0.52µM!
Cc1ccc(NC2=C/C(=N\S(=O)(=O)c3cccs3)c3ccccc3C2=O)c(C)c1,?,0,6.5µM,0,0,6.5µM
Cc1ccc(NC(=O)COC(=O)CCc2c(C)nc3ncnn3c2C)cc1C,0,0,0,0,0,0
Cc1c(/C(O)=C2\C(=O)C(=O)N(CCCN(C)C)C2c2ccco2)cnn1-c1ccccc1 (stereo unspecified),-,-,0,-,-,0
Cc1cccc(N2C(=O)c3cccc4c(N)ccc(c34)C2=O)c1,0,0,?,0,0,8.2µM
C[C@@H]1CN([C@@H](C)CO)C(=O)c2cc(NC(=O)CCN3CCOCC3)ccc2O[C@@H]1CN(C)C(=O)Nc1ccccc1,0,0,0,0,0,0
O=C(O)c1cccc(N2C(=O)c3cccc4c(Cl)ccc(c34)C2=O)c1,0,0,21µM,0,0,?
COc1cc(NC(=O)C2=C(N3CCOCC3)/C(=C\c3ccc(Br)cc3)CC2)cc(OC)c1OC,18µM,0,?,0,0,0
Cc1ccc(CN(C(=O)Cn2nnc3ccccc32)C(C(=O)NCc2ccco2)c2ccc(C)o2)cc1 (stereo unspecified),23µM,0,0,0,0,0
O=[N+]([O-])c1cc(Cl)c2cccnc2c1O,?,0,2.6µM,0,0,?
O=C(NCCCN1CCCCC1)C1CCN(c2ncnc3c2nc2n3CCCCC2)CC1,0,0,0,0,0,0
CS(=O)(=O)N1CCN(Cc2cc(=O)n3ccsc3n2)CC1,0,0,0,0,0,?
c1ccc(SCc2nc(-c3ccncc3)no2)cc1,?,?,?,15µM,0,0
C[C@]12CCC(=O)C[C@@H]1CC[C@@H]1[C@@H]2CC[C@]2(C)C=CC[C@@H]12,-,-,30µM!,-,-,0
O=C(COC(=O)c1cn(-c2ccccc2)nc1-c1ccccc1)Nc1ncc(Cl)cc1Cl,0,0,?,0,0,?

# Screening data: PubChem BioAssay, National Center for Advancing Translational Sciences (NCATS)
